Laboratory results as given in PubChem BioAssay (EPA / NIEHS).
Activity calls are given as the source filed them. How the source made its calls: active means hit-call score of the fitted dose curve at least 0.9, where 1 is the maximum; inactive means score below 0.9.

Key:
[1] = CCTE_Shafer_MEA_acute_burst_duration_mean: CCTE's Neural Acute Assay for Mean Burst Duration, Shafer Lab (AID 2284014);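 further: hits are decreases in mean burst duration relative to DMSO controls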
In short: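 Rat primary cortical neurons on 48-well MEA, treated at DIV 13 or 15 with 0.03-40 uM in at least 3 wells. Value is percent change in mean burst duration, comparing 40 min recordings at 37 C before and during exposure.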

[2] = CCTE_Shafer_MEA_acute_per_burst_spike_number_mean: CCTE's Neural Acute Assay for Average Number of Spikes Per Burst, Shafer Lab (AID 2284015);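 further: hits are decreases in mean spikes per burst versus baseline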
In short: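 Rat primary cortical neurons on 48-well MEAs (DIV 13 or 15) were treated with 0.03-40 uM compound at 37 C. Mean spikes per burst over 40 min were recorded before and after exposure and expressed as percent change from baseline, relative to DMSO.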

[3] = CCTE_Shafer_MEA_acute_interburst_interval_mean: CCTE's Neural Acute Assay for Mean Interburst Interval, Shafer Lab (AID 2284016);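 further: percent change of mean interburst interval versus each well's own pre-dose baseline; curves fitted for decrease in interburst interval relative to DMSO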
In short: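 Rat primary cortical neurons on 48-well MEAs at DIV 13 or 15 were exposed acutely to 0.03-40 uM. Spikes detected at 8x rms noise, 37 C. Mean interburst interval from 40 min recordings expressed as percent change from 40 min pre-treatment baseline.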

[4] = CCTE_Shafer_MEA_acute_burst_percentage_mean: CCTE's Neural Acute Assay for Percentage of Spikes in a Burst, Shafer Lab (AID 2284017);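 on AC50: curve fitted for loss of signal so potency reflects decreased burst percentage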
In short: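 Primary rat cortical neurons on 48-well MEA plates, treated on DIV 13 or 15 at 0.03-40 uM. Spikes detected at 8x rms noise at 37C; percent change from 40-min baseline to 40-min post-dose recording, fitted versus DMSO.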

[5] = CCTE_Shafer_MEA_acute_burst_percentage_std: CCTE's Neural Acute Assay for Standard Deviation of Burst Percentage, Shafer Lab (AID 2284018);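 further: fitted in the negative direction so actives lower burst percentage SD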
In short: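 Rat primary cortical neurons on 48-well MEAs, DIV 13 or 15, 37 C. 40-min baseline then 40-min recording with compound (0.03-40 uM); well-level SD of per-electrode burst spike percentage, expressed as percent change from baseline.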

[6] = CCTE_Shafer_MEA_acute_per_network_burst_spike_number_mean: CCTE's Neural Acute Assay for Average Number of Spikes in a Network Burst, Shafer Lab (AID 2284019);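 on AC50: curve fitted for loss of signal so actives reduce spikes per network burst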
In short: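 Rat primary cortical neurons on 48-well MEA at DIV 13 or 15, 37 C; compounds 0.03-40 uM, at least three wells each. 40-min baseline then 40-min exposure recording; percent change in mean spikes per network burst.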

[7] = CCTE_Shafer_MEA_acute_per_network_burst_spike_number_std: CCTE's Neural Acute Assay for Standard Deviation of Number of Spikes in a Network Burst, Shafer Lab (AID 2284020);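 further: fitted for decrease in spike-number SD versus DMSO so actives lower it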
In short: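 Rat primary cortical neurons on 48-well MEA (16 electrodes/well), treated DIV 13 or 15 at 0.03-40 uM, ≥3 wells per compound. 40 min recordings at 37 C before and after dosing; value is percent change in network-burst spike-number SD, negative direction vs DMSO.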

[8] = CCTE_Shafer_MEA_acute_per_network_burst_electrodes_number_mean: CCTE's Neural Acute Assay for Mean Number of Electrodes in a Network Burst, Shafer Lab (AID 2284021);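 further: curves fitted for decreases only so hits reduce electrodes per burst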
In short: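 Readout: % change in mean electrodes active per network burst, post- vs pre-treatment, each well. Spikes detected at 8x rms noise after 300-5000 Hz band-pass; rat cortical cultures, DIV 13/15, compounds 0.03-40 uM, DMSO baseline.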

[9] = CCTE_Shafer_MEA_acute_network_burst_percentage: CCTE's Neural Acute Assay for Percentage of Network Bursts, Shafer Lab (AID 2284022);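 further: curves fitted for loss so actives lower network burst percentage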
In short: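 Rat cortical cultures, DIV 13/15; 20 min equilibration, 40 min baseline, compound 0.03-40 uM, 40 min recording, 37 C. Spikes: 300-5000 Hz band-pass, threshold 8x rms noise. Readout: % change in network-burst spike fraction; loss direction vs DMSO.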

[10] = CCTE_Shafer_MEA_acute_cross_correlation_area: CCTE's Neural Acute Assay for Area of Cross Correlation, Shafer Lab (AID 2284024);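 further: area under pooled inter-electrode spike cross-correlation near zero lag as percent change from own baseline; curves fitted for loss of cross-correlation area so actives lower synchrony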
In short: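 Rat cortical cultures, DIV 13/15, MEA; spikes detected at 8x rms noise (300-5000 Hz band-pass). Compound 0.03-40 uM, ≥3 wells each. Readout: % change in pooled inter-electrode cross-correlation area vs own baseline; DMSO negative control.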

| SMILES | outcome [1] | outcome [2] | outcome [3] | AC50 [4] | outcome [5] | outcome [6] | outcome [7] | outcome [8] | AC50 [9] | outcome [10] | outcome [4] | outcome [9] | AC50 [10] | AC50 [5] | AC50 [8] | AC50 [2] | AC50 [7] | AC50 [6] | AC50 [3] |
| --- | --- | --- | --- | --- | --- | --- | --- | --- | --- | --- | --- | --- | --- | --- | --- | --- | --- | --- | --- |
| CCC(C)c1ccccc1O (centres undefined) | inactive | inactive | inactive | 7.61 µM (active) | inactive | inactive | inactive | inactive | 5 µM (active) | inactive |  |  |  |  |  |  |  |  |  |
| Oc1ccc(Cc2ccccc2O)cc1 | inactive | inactive | inactive |  | inactive | inactive | inactive | inactive |  |  | inactive | inactive | 0.00812 µM (active) |  |  |  |  |  |  |
| CC(=O)Nc1ccc(O)cc1 | inactive | inactive |  |  | inactive | inactive | inactive | inactive |  | inactive | inactive | inactive |  |  |  |  |  |  |  |
| CCCCC=O | inactive | inactive | inactive |  | inactive | inactive | inactive | inactive | 32.7 µM (active) | inactive | inactive |  |  |  |  |  |  |  |  |
| N=C(N)c1ccc(OCCCCCOc2ccc(C(=N)N)cc2)cc1 | inactive | inactive | inactive | 26.9 µM (active) |  | inactive | inactive |  |  | inactive |  | inactive |  | 31.8 µM (active) | 2.5 µM (active) |  |  |  |  |
| OCC(CO)(CBr)CBr | inactive | inactive | inactive |  | inactive | inactive | inactive | inactive |  | inactive | inactive | inactive |  |  |  |  |  |  |  |
| Oc1c(Cl)cc(Cl)cc1Sc1cc(Cl)cc(Cl)c1O | inactive |  | inactive | 7.11 µM (active) | inactive | inactive |  | inactive | 7.49 µM (active) | inactive |  |  |  |  |  | 9.08 µM (active) | 5 µM (active) |  |  |
| O=C(CCCN1CCC(O)(c2ccc(Cl)cc2)CC1)c1ccc(F)cc1 | inactive | inactive | inactive |  | inactive |  | inactive | inactive |  | inactive | inactive | inactive |  |  |  |  |  | 0.451 µM (active) |  |
| CCCCc1oc2ccccc2c1C(=O)c1cc(I)c(OCCN(CC)CC)c(I)c1 | inactive | inactive | inactive |  | inactive | inactive | inactive | inactive |  | inactive | inactive | inactive |  |  |  |  |  |  |  |
| CCCCCCCCCCCC | inactive | inactive | inactive |  | inactive | inactive | inactive | inactive |  | inactive | inactive | inactive |  |  |  |  |  |  |  |
| O=C1NS(=O)(=O)c2ccccc21 | inactive | inactive | inactive |  | inactive | inactive | inactive | inactive |  |  | inactive | inactive | 0.00962 µM (active) |  |  |  |  |  |  |
| CN(C)CCOC(c1ccccc1)c1ccccc1 | inactive | inactive |  | 5 µM (active) | inactive | inactive | inactive |  | 7.74 µM (active) | inactive |  |  |  |  | 1.25 µM (active) |  |  |  | 7.21 µM (active) |
